Measurements reported in ChEMBL document CHEMBL1201862, “PubChem BioAssay data set” (2004).
In all, about 400,000 compounds went through this assay and about 2,100 (0.53%) were called active. Another 14% or so got no clear call; they are omitted. The rule behind the calls is not given here. The list comes from a sample in which actives are over-represented; it also holds similar structures and randomly drawn compounds.

Each molecule was assayed against Ataxin-2 (Homo sapiens) (UniProt Q99700) (assay: qHTS for Inhibitors of ATXN expression.).
Chain of Ataxin-2 (Homo sapiens) (Q99700 whole entry): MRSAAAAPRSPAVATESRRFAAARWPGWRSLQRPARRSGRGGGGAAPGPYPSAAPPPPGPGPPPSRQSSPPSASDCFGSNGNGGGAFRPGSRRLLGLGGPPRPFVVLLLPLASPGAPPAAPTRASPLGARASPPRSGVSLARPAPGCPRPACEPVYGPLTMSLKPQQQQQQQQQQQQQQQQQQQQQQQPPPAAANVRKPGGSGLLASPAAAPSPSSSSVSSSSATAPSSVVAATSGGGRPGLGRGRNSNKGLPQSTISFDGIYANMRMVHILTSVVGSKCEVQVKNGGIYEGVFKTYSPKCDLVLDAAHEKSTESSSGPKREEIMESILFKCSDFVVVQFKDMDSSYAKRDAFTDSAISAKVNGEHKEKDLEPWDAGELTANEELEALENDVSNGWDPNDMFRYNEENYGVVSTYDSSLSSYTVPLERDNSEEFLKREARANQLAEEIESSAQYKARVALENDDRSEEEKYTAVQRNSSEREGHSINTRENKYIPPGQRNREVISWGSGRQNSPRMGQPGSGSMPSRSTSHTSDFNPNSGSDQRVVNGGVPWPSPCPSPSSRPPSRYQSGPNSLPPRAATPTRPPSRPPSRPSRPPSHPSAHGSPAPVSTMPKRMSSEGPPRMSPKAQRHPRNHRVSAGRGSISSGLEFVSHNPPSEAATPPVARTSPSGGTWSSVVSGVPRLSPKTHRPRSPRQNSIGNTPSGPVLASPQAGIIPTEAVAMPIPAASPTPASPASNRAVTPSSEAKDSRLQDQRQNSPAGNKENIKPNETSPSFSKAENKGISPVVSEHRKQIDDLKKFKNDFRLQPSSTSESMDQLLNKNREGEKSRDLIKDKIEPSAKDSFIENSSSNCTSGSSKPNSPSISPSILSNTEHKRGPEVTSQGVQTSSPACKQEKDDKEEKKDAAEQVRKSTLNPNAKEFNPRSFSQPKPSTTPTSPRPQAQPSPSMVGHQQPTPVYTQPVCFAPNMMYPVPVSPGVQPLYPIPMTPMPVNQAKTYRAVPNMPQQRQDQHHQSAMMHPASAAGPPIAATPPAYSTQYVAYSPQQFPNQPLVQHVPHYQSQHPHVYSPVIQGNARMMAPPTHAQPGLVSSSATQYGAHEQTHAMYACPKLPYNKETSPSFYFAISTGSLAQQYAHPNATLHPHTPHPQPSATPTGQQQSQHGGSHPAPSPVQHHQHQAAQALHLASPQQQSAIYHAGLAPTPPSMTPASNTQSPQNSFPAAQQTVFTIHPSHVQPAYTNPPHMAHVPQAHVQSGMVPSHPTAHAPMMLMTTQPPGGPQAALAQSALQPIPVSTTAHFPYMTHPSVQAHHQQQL
Assay type: functional
`COc1ccc(N2C(=O)/C(=C\Nn3cnnc3)c3ccccc3C2=O)cc1` was tested, and the Potency was “inactive”.
For `CN1CCN(C(=O)CN(C2CCCCC2)S(=O)(=O)c2ccccc2)CC1`, the Potency was “inactive”.
`CCOC(=O)c1cc2c(=O)n3ccccc3nc2n(CCOC)/c1=N\C(=O)C(C)(C)C` was tested, and the Potency was “inactive”.
With `COc1ccc(C(=O)c2[nH]c(N)c(C(=O)NCCc3c[nH]c4ccccc34)c2-c2ccccc2Br)cc1` the Potency was 31.6 µM (active).
With `COCCCn1c(=N)c(C(=O)NC2CCCC2)cc2c(=O)n3ccccc3nc21` the Potency was “inactive”.
`O=C(COC(=O)Cn1cnc2ccccc2c1=O)NCc1ccccc1Cl` was tested, and the Potency was “inactive”.
With `Cc1cccc(/C=N/c2sc3c(c2C#N)CCN(Cc2ccccc2)C3)c1O` the Potency was “inactive”.
`Cc1ccccc1C(=O)OC1CCN(C)CC1` was tested, and the Potency was “inactive”.
In the case of `CCS(=O)(=O)c1nc(S(=O)(=O)c2ccc(Cl)cc2)c(N2CCN(CCO)CC2)s1`, the Potency is reported as “inactive”.
In the case of `COc1ccc(C(=O)c2oc3ccccc3c2NC(=O)c2ccc(F)cc2)cc1`, the Potency is reported as “inactive”.
With `O=C(c1cnn(C(=O)c2ccco2)c1)c1ccccc1O` the Potency was “inactive”.
`CC(C)c1cc(C(=O)N/N=C/C(Br)=C/c2ccccc2)[nH]n1` was tested, and the Potency was 31.6 µM (active).
In the case of `COc1ccc(-n2c(=O)/c(=C\c3cccs3)s/c2=C(/C#N)C(=O)N2CCN(C)CC2)cc1`, the Potency is reported as “inactive”.
With `Nc1cccc(Oc2c(F)c(F)c(Oc3cccc(N)c3)c(F)c2F)c1` the Potency was “inactive”.
With `O=C(CCCc1c[nH]c2ccccc12)Nc1ccc2ccccc2c1` the Potency was “inactive”.
`CCCCOc1ccc(C(=O)NCCc2ccccc2)cc1` was tested, and the Potency was “inactive”.
With `COc1ccc(C(=O)c2sc3nc(-c4ccccc4)ccc3c2N)cc1` the Potency was “inactive”.
`CN(Cc1ccccc1F)Cc1cc(=O)oc2cc(O)c(Cl)cc12` was tested, and the Potency was “inactive”.
In the case of `C=CCN1C(=O)/C(=C/c2ccc(OC(C)=O)c(OCC)c2[N+](=O)[O-])SC1=S`, the Potency is reported as 31.6 µM (active).
`CC1CCCCC1NC(=O)COC(=O)c1c2c(nc3ccccc13)/C(=C/c1ccco1)CC2` (centres undefined) was tested, and the Potency was “inactive”.
`COc1ccc(CC(=O)Nc2cccc(-c3nnc(-c4ccccc4)o3)c2)cc1OC` was tested, and the Potency was 10 µM (active).
In the case of `O=C(NCCOc1ccccc1)c1ccccc1Cl`, the Potency is reported as “inactive”.
`Cc1ccc(CNC(=O)Cn2ncn3cccc3c2=O)cc1` was tested, and the Potency was “inactive”.
In the case of `COCCNC(=O)c1c(N)n(-c2ccccc2)c2nc3ccccc3nc12`, the Potency is reported as “inactive”.
For `COCCn1/c(=N/C(=O)c2cc(-c3cccs3)nc3ccccc23)sc2cc(S(N)(=O)=O)ccc21`, the Potency was “inactive”.
In the case of `Cc1ccnc(NC(=O)c2ccccc2NC(=O)c2ccc(Cl)cc2Cl)c1`, the Potency is reported as “inactive”.
With `Nc1cccc2c1C(=O)N(C(=O)c1ccc(S(=O)(=O)N3CCCCCC3)cc1)C2=O` the Potency was “inactive”.
`Cc1ccc(S(=O)(=O)[N-]c2nc3ccccc3nc2-[n+]2ccn(Cc3ccccc3)c2)cc1` was tested, and the Potency was “inactive”.
For `Cc1c(CCC(=O)O)c(=O)oc2c(C)c3occ(-c4ccc(Br)cc4)c3cc12`, the Potency was “inactive”.
For `COc1ccc(Nc2nc(Nc3ccc(OC)cc3OC)nc(N3CCN(C)CC3)n2)c(OC)c1`, the Potency was “inactive”.
For `COC(c1ccccc1)c1nnc(CCC(=O)NCCc2ccc(Cl)cc2)o1` (centres undefined), the Potency was “inactive”.
In the case of `Cc1ccc(-c2cc(C(=O)OCC(=O)N(C)C3CCS(=O)(=O)C3)c3ccccc3n2)o1` (centres undefined), the Potency is reported as “inactive”.
`CCc1cc(=O)oc2cc(C)cc(O)c12` was tested, and the Potency was “inactive”.
With `CC(=O)N1c2ccc(S(=O)(=O)NCCC(=O)Nc3ccc(Cl)cc3)cc2CC1C` (centres undefined) the Potency was “inactive”.
`Cc1cc(C)c2c(N)c(C(=O)Nc3nccs3)sc2n1` was tested, and the Potency was “inactive”.
In the case of `O=C(Oc1cccc(C(=S)N2CCCCC2)c1)c1ccccc1`, the Potency is reported as “inactive”.
`CC(C)(C)CC(C)(C)NC1=Nc2cc(Cl)c(Cl)cc2NC12C[C@H]1CCC(=O)N3CC[C@@H](C2)[C@@H]13` (some centres undefined) was tested, and the Potency was 31.6 µM (active).
With `CC1CCC(NC(=O)COC(=O)CNC(=O)c2ccc3ccccc3c2)CC1` (centres undefined) the Potency was “inactive”.
With `C=CCNC(=O)c1cc2c(=O)n3cccc(C)c3nc2s1` the Potency was “inactive”.
With `Cc1ccc(S(=O)(=O)c2nnn3c2nc(NC2CCN(Cc4ccccc4)CC2)c2ccccc23)cc1C` the Potency was 39.8 µM (active).
With `Cc1cccn2c(=O)c3cc(C#N)/c(=N\C(=O)c4ccccc4)n(Cc4ccco4)c3nc12` the Potency was “inactive”.
`COc1ccc(CCNC(=O)c2ccc(-c3cccc([N+](=O)[O-])c3)o2)cc1OC` was tested, and the Potency was “inactive”.
With `Cc1cc(O)nc2nc3ccccc3n12` the Potency was “inactive”.
In the case of `CCOc1cccc(/C=N/NC(=O)c2cc(-c3cccn3C)[nH]n2)c1O`, the Potency is reported as “inactive”.
For `Oc1nc2ccccc2nc1-c1c[nH]c2ccccc12`, the Potency was “inactive”.
For `CC1C/C(=N\NC(=O)c2ccc([N+](=O)[O-])cc2)CC(C)(C)C1` (centres undefined), the Potency was “inactive”.
With `CCCCNC(=O)c1cc2c(=O)n3cccc(C)c3nc2n(Cc2ccncc2)c1=N` the Potency was “inactive”.
`C=CCN1C(=O)[C@@H]2Cc3c([nH]c4ccccc34)C(c3cc(OC)c(OC)c(OC)c3)N2C1=S` (some centres undefined) was tested, and the Potency was “inactive”.
`CCOC(=O)C1CCCN(S(=O)(=O)c2ccc3c4c(cccc24)C(=O)N3CC)C1` (centres undefined) was tested, and the Potency was “inactive”.
For `COc1ccc(C2=CC(c3ccc(OC)c(OC)c3)n3nnnc3N2)c(OC)c1` (centres undefined), the Potency was “inactive”.
In the case of `Cc1ccc(S(=O)(=O)c2ccc([N+](=O)[O-])cn2)cc1`, the Potency is reported as 39.8 µM (active).
In the case of `CCCCCn1c(N2CCC(Cc3ccccc3)CC2)nc2c1c(=O)[nH]c(=O)n2C`, the Potency is reported as 28.2 µM (active).
With `Brc1ccc(-c2nnc3sc(CNCc4ccc5c(c4)OCO5)cn23)cc1` the Potency was “inactive”.
For `CC(C)N1C(=O)S/C(=C\c2ccc(-c3ccc(Cl)c(C(=O)O)c3)o2)C1=O`, the Potency was “inactive”.
`Cc1cc(C)n(-c2nnc(Cl)c3ccccc23)n1` was tested, and the Potency was 39.8 µM (active).
In the case of `COc1ccc(S(=O)(=O)Nc2ccc(-n3cccc3)cc2)cc1`, the Potency is reported as “inactive”.
`Cc1ccn2c(Nc3ccc(C(C)C)cc3)c(-c3cccnc3)nc2c1` was tested, and the Potency was 39.8 µM (active).
In the case of `CN(Cc1ccccc1)C(NC(=O)c1ccco1)C(Cl)(Cl)Cl` (centres undefined), the Potency is reported as “inactive”.
For `O=C(NCCCN1CCOCC1)c1cc2nc(-c3ccco3)cc(C(F)(F)F)n2n1`, the Potency was “inactive”.
For `O=C(OCc1nc2ccccc2s1)c1ccccc1O`, the Potency was “inactive”.
For `COc1ccc(CNc2oc(/C=C/c3cccc(OC)c3)nc2C#N)cc1`, the Potency was “inactive”.
With `CCN(CC)C(=O)Cn1cc(C(=O)C(=O)N2CC=C(c3ccccc3)CC2)c2ccccc21` the Potency was “inactive”.
`CNc1c2cccc(C)c2nc2c(C(=O)NCCN(C)C)cccc12` was tested, and the Potency was 0.794 µM (active).
`CC(C)C[C@H](NC(=O)c1[nH]cnc1C(=O)N1CCN(C(=O)OC(C)(C)C)CC1)C(=O)OCc1ccccc1` was tested, and the Potency was 35.5 µM (active).
`O=C(CCCCCn1c(=S)[nH]c2ccc(N3CCOCC3)cc2c1=O)NC1CCN(Cc2ccccc2)CC1` was tested, and the Potency was “inactive”.
For `CCCn1nc(-c2ccccc2)c2nc3ccccc3nc21`, the Potency was “inactive”.
`Cc1cc(C)c(C(CC(=O)c2cccs2)C(C#N)C#N)c(C)c1` (centres undefined) was tested, and the Potency was 31.6 µM (active).
`Cc1ccc(S(=O)(=O)c2c(N)n(-c3ccccc3)c3nc4ccccc4nc23)cc1` was tested, and the Potency was “inactive”.
In the case of `Cc1noc(C)c1-c1nnc(-c2ccc(OC(F)(F)F)cc2)o1`, the Potency is reported as “inactive”.
With `CNC(=O)/C(C#N)=C/c1ccc(-c2nc3ccccc3s2)o1` the Potency was “inactive”.
For `Cc1nc2scc(-c3ccccc3)c2c(=O)n1N=C1C=CC(=O)C=C1`, the Potency was “inactive”.
`CC(C)C(OC(=O)c1ccccc1)c1nccc2ccccc12` (centres undefined) was tested, and the Potency was “inactive”.
In the case of `CC(C)N=C(S)NN=C1c2ccccc2-c2ccccc21`, the Potency is reported as “inactive”.
In the case of `O=S(=O)(c1ccccc1)N(CC(F)(F)F)c1ccc(C(O)(C(F)(F)F)C(F)(F)F)cc1`, the Potency is reported as 22.4 µM (active).
`O=C(CSc1ccc(F)cc1)Nc1ccccc1Br` was tested, and the Potency was “inactive”.
`CCCCc1c(-c2ccccc2)ncn1CCc1ccccc1OC` was tested, and the Potency was 35.5 µM (active).
With `O=C(COc1ccccc1C(=O)NCc1ccncc1)Nc1ccc(Br)cc1` the Potency was “inactive”.
With `Cc1ccc(C(=O)OCC(=O)NCc2ccco2)cc1C` the Potency was “inactive”.
With `COc1ccc(C(CNC(=O)c2ccc(-c3ccccc3Cl)o2)N2CCCC2)cc1` (centres undefined) the Potency was 17.8 µM (active).
`O=C(Nc1ccccc1)Nc1nc(-c2ccc(F)c(F)c2)cs1` was tested, and the Potency was “inactive”.
In the case of `O=C(NC(=S)Nc1ccc(N2CCCC2)cc1)c1ccc(F)cc1`, the Potency is reported as “inactive”.
With `CCCCn1c(OC(=S)N(CC)CC)cc(C)nc1=S` the Potency was 35.5 µM (active).
For `Cc1ccc(C)c(CSc2cn(CCNC(=O)c3cccs3)c3ccccc23)c1`, the Potency was 31.6 µM (active).
In the case of `COc1ccc(CCC(C)NCCc2ccc(Cl)cc2Cl)cc1` (centres undefined), the Potency is reported as 39.8 µM (active).
For `OC(CNc1ccccc1)Cn1ccc2ccccc21` (centres undefined), the Potency was “inactive”.
For `COc1cccc(/C=C/c2nc(C#N)c(NCC(C)C)o2)c1`, the Potency was “inactive”.
For `Cc1cc(C)c2cc3c(N)c(C(=O)N4CCc5ccccc5C4)sc3nc2c1`, the Potency was “inactive”.
With `COc1cc(CNC(C)c2ccccc2)cc(Br)c1OCc1ccc(F)cc1` (centres undefined) the Potency was 39.8 µM (active).
`CCCCOc1ccc(C(=O)CCN2CCOCC2)cc1` was tested, and the Potency was 23.8 µM (active).
`CCN(CC)CCNC(=O)CSc1c2c(nc3cc(Cl)ccc13)CCCC2` was tested, and the Potency was 35.5 µM (active).
For `CCN1CCN(c2cc(C)c3cc(NC(=O)c4cccc(OC)c4)ccc3n2)CC1`, the Potency was “inactive”.
For `N#Cc1c(N)n(CCc2ccc(F)cc2)c2nc3ccccc3nc12`, the Potency was “inactive”.
With `COc1ccccc1[C@@H]1C(c2cccc(C)c2)=NN(c2ccccc2)[C@H]1C(=O)N1CCOC1=O` the Potency was “inactive”.
For `C=CC[C@@H](CC(=O)N(CCO)Cc1ccccc1)C(=O)N[C@H](COC(=O)[C@@H](CC=C)CC(=O)OC(C)(C)C)c1ccccc1`, the Potency was 31.6 µM (active).
For `COc1ccc(CCn2c(=S)[nH]c3ccc(N4CCOCC4)cc3c2=O)cc1OC`, the Potency was “inactive”.
For `COc1ccc(N2C3=C(C(=O)CC(C)(C)C3)C(c3cnn(C)c3)C3=C2CC(C)(C)CC3=O)cc1`, the Potency was “inactive”.
With `COc1cccc2sc3cc(NCC[C@@H]4CCCN4C)ccc3c(=O)c12` the Potency was “inactive”.
In the case of `CC(=O)NCCc1nc2cc(NC(=O)c3cccs3)ccc2n1C`, the Potency is reported as “inactive”.
With `Cc1ccc(Cn2ncn(-c3ccccc3)c2=O)cc1` the Potency was “inactive”.
For `Nc1ncn([C@H]2O[C@@H](CO)[C@@H](O)[C@@H]2O)c(=O)n1`, the Potency was 5.01 µM (active).
`CCOc1ccc(-c2ccc(/C=C3/C(=N)N4C=CSC4=NC3=O)o2)c([N+](=O)[O-])c1` was tested, and the Potency was 31.6 µM (active).
For `Cc1cccc(N(C(=O)c2nsc(Cl)c2Cl)C(C(=O)NC2CCCC2)c2ccc(O)cc2)c1C` (centres undefined), the Potency was 17.8 µM (active).
For `COc1ccc(C(=O)COC(=O)c2cncc(Br)c2)cc1`, the Potency was “inactive”.
With `O=c1c2cc(F)ccc2sn1-c1ccc(F)cc1` the Potency was 35.5 µM (active).
